From PubChem BioAssay
Rows were chosen to be rich in hits. Some 11% of all compounds tested hit in one or more screens of this group.
HEK cytotox: cytotoxic compounds in HEK 293 cells | Potency, µM (series often up to 115 µM), without a hit: top-dose activity change, negative = cytotoxicity, hits mostly inhibitors | 94,000 compounds, 6.6% hits | HEK 293 viability, ATP luminescence (CellTiter-Glo), 48-72 h; further: nearly all actives have a fitted effect of over 60% in size
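ATP-coupled CellTiter-Glo luminescence served as viability read-out, recorded 10 min after reagent addition at room temperature. HEK 293 cells, 250 cells/well, had been incubated with pintool-transferred compound for 48 or 72 hr at 37 degree Celsius.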
NIH3T3 tox: kills NIH 3T3 cells; NIH 3T3 viability, CellTiter-Glo ATP luminescence, 48-72 h; Potency, µM (doses to about 96.7 µM), for the others: at the highest dose activity change, negative = cytotoxicity, actives largely listed as inhibitors; 94,000 compounds, 4.3% hits; further: nearly all actives have a fitted effect of over 55% in size
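Viability of NIH 3T3 cells after 48 or 72 hr compound treatment at 37 °C was assessed by CellTiter-Glo, with luminescence imaged following a 10 min room-temperature step.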
NPR1 antag: blocks ANP-stimulated signaling of human Npr1 receptor; HEK293 hNpr1 GloSensor cGMP, ANP-stimulated luminescence; 76,000 compounds, 1.6% hits; P16066; Potency, µM (highest dose often 46.3 µM), for the others: at the top dose activity change, negative = inhibition, hits mostly inhibitors; calls by dose curve; further: nearly all actives have a fitted effect of over 60% in size
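HEK293 cells stably expressing human Npr1 and cGMP GloSensor pGS-40F, loaded 2 h with 2% GloSensor reagent, given compound 30 min at room temperature. Luminescence read before and 20 min after 0.1 nM hNppA.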
Luciferase inh: inhibitors of firefly (Photinus pyralis) luciferase | Potency, µM (series often up to 115 µM), actives largely listed as inhibitors | P08659 | purified P. pyralis luciferase, luminescence, biochemical | 76,000 compounds, 2.5% hits; further: nearly all actives have a fitted effect of over 65% in size
Target sequence (P08659 whole entry, looked up): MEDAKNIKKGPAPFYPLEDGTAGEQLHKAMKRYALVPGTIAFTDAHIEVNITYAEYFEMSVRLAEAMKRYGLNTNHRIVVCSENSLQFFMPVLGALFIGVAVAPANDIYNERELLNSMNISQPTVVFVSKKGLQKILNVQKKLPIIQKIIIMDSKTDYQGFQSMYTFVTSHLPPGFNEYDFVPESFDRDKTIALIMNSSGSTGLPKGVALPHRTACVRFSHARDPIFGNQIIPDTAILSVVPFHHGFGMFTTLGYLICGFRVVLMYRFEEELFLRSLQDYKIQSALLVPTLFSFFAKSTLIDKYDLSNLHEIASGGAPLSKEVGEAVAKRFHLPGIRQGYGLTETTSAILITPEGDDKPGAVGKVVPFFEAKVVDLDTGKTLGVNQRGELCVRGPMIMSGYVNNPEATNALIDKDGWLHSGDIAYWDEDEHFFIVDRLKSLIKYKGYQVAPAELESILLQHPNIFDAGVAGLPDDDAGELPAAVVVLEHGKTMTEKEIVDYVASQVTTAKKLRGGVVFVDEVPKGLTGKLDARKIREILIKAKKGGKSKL
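Cell-free enzyme assay, 10nM P. pyralis luciferase, luciferin and ATP each at 10uM. Inhibition profiled over a 6-point titration, read as luminescence.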
Numbers without * were called inactive; i = inactive; ? = inconclusive; / = not tested or not shown; [ ] = remark or other dose. Unless noted, the call rests on the fitted dose curve; in most records, active means well fitted curve in the direction sought with a large enough effect; inconclusive means small, poorly fitted or top-dose-only effect, or another doubt; inactive means no such curve, though single readings can be large; an effect the other way counts as inactive or inconclusive. On the % scale 0 is the no-effect control and ±100 the full control effect; potency means the concentration at half of the fitted maximal effect.

SMILES	HEK cytotox	NIH3T3 tox	NPR1 antag	Luciferase inh
CN(C)c1ccc(-c2noc([C@@H]3CCCN3Cc3ccc(CO)o3)n2)cn1	0%[172 µM]	3%[174 µM]	1%[70.6 µM]	?
CC(C)c1ccc(OCC(=O)c2ccc3c(c2)N(CCCC(=O)N2CCOCC2)C(=O)CO3)cc1	32µM*	32µM*	-18%	?
COc1ccc(C(=O)N2CCCn3nc(C)c(-c4ccccc4-c4ccccc4)c32)cn1	?	?	-18%[70.6 µM]	i
O=C(NCc1ccc2c(c1)OCO2)C1CCCCN1Cc1ccc(-c2ccsc2)cc1 (stereo not drawn)	22µM*	13µM*	/	/
OC(c1ccc2c(c1)CCO2)c1nc(Nc2cccc(C(F)(F)F)c2)n[nH]1 (stereo not drawn)	71µM*	?	-8%[70.6 µM]	i
CN(C)c1ccc2ncc(Nc3cccc(C(F)(F)F)c3)n2n1	?	?	6%[70.6 µM]	i
O=C(NCCc1ccccc1)C1CCCCN1Cc1ccc(-c2cccs2)cc1 (stereo not drawn)	?	45µM*	/	/
COc1ccccc1-c1cccc(CN2CCC(NC(=O)c3cccc(Cl)c3)CC2)c1	45µM*	?	/	/
Cc1ccc(S(=O)(=O)N2CCCC(Cn3c(C)nc4cccnc43)C2)cc1Cl (stereo not drawn)	?	?	?	i
N#Cc1cccc(CN2CCc3nc(C(=O)NCc4ccncc4)oc3CC2)c1	?	-26%[138 µM]	-26%[70.6 µM]	i
Cc1ccc(C(=O)N(C)C2CCc3ccccc32)cc1 (stereo not drawn)	100µM*	?	-4%[70.6 µM]	?
C[C@H]1CCCN1C(=O)c1nnc(COc2cccc(Cl)c2)n1-c1ccccc1	?	?	-3%[70.6 µM]	i
COc1ccc(CCc2nc3nccc(-c4ccc(OC)c(OC)c4)n3n2)cc1	35µM*	?	2%	?
CCCCn1c(=O)c(C(=O)NCc2cccs2)nc2cccnc21	-28%	-26%	/	/
COc1ccc(C(=O)NCCC2CCN(C(=O)Nc3ccc(C)c(F)c3)CC2)cc1	-23%	?	-25%	3.5µM*
CN(C)c1cccc(Oc2nnnn2[C@H]2CO[C@H]3[C@@H]2OC[C@@H]3NC(=S)Nc2cccc(C#N)c2)c1	45µM*	?	-5%	i
CN1CCC2(C1)CN(Cc1ccccc1)c1ccc(C(=O)NCCOc3ccccc3)cc12 (stereo not drawn)	32µM*	?	1%	i
CNC(=O)c1cc(C2CC2)nc2onc(C3CCN([S+](=O)([O-])c4c(C)noc4C)C3)c12 (stereo not drawn)	-6%	-8%	/	/
COc1ccccc1CCC(=O)N1CCC2(CC1)N(c1ccccc1)C(=O)CS2(=O)=O	i	-3%	2%	i
COc1ccc(-c2cccc(C(=O)NCc3ccc(F)cc3)c2)nn1	89µM*	?	/	/
NC(=O)[C@@H]1C[C@H](Oc2cccnc2)CN1S(=O)(=O)Cc1ccccc1F	2%	-11%	4%	i
O=C(CCc1conc1-c1cccc(F)c1)NCc1ccc(Cl)cc1	?	-26%	-8%	i
Cc1noc(C2CC3(CCN(C(=O)c4cccs4)CC3)CN2C)n1 (stereo not drawn)	-12%	-1%	0%	i
O=C1N(Cc2ccc(F)c(F)c2)CCCC12CCN(c1nc3ccccc3o1)C2 (stereo not drawn)	?	40µM*	-13%	40µM*
Cc1ccccc1-c1[nH]nc2ncc(-c3ccnn3C)nc12	-15%[230 µM]	?	4%[70.6 µM]	i
SMILES	HEK cytotox	NIH3T3 tox	NPR1 antag	Luciferase inh
COc1ccc(CN2CC3(CCN(C(=O)c4cccnc4)CC3)C2=O)cc1	-24%	-9%	/	/
CC1=C[C@@H](CNC(=O)c2cccnc2)[C@H](C(C)C)C[C@H]1CC(=O)N1CCCC1	-15%[172 µM]	-10%[138 µM]	-12%[70.6 µM]	63µM*
CCc1ccc(N2CC(c3noc(-c4sccc4C)n3)CC2=O)cc1 (stereo not drawn)	79µM*	?	0%	i
CN1CCCCCC(O)c2cc(C(=O)NCc3cc(F)cc(F)c3)ccc21 (stereo not drawn)	?	?	-20%	i
CC(C)NC(=O)C[C@@H]1CCNC[C@@H]1Cc1cc(CC2CCCCC2)on1	?	100µM*	-1%[70.6 µM]	i
COc1ccc(-c2nnc(C[C@@H]3C[C@@H](C(C)C)[C@H](CNCc4cccnc4)C=C3C)o2)cc1	?	?	-30%	i
Cc1cccc(OCCc2noc(C3CCN(C(=O)CN4CCCCCC4)C3)n2)c1 (stereo not drawn)	?	?	1%	i
c1cc2nc(-c3ccsc3)[nH]c2cn1	?	?	-10%[70.6 µM]	?
CC(C)NC(=O)c1nc(-c2ccsc2)c2ccccn12	-19%[172 µM]	?	/	/
Cn1ccc2c(C(=O)NCc3cccnc3)nc(-c3cnn(Cc4ccccc4)c3)cc21	63µM*	?	-13%[70.6 µM]	i
O=C(NCc1ccccc1Cl)C1CCCN(Cc2cccc(-c3ccc(F)cc3F)c2)C1 (stereo not drawn)	45µM*	?	/	/
COCC(=O)N1CCc2cn(CC(C)C)c3cccc(c23)C1	79µM*	?	-11%	i
CC(C)C[C@@H]1N[C@H](C(=O)NCc2ccccc2Cl)Cc2c[nH]c3cccc1c23	28µM*	32µM*	-20%[70.6 µM]	i
Cc1ncc2n1C(=O)N(C1CCN(Cc3ccc(N(C)C)cc3)CC1)C2	?	-27%	0%	i
COCCc1noc([C@@H]2CN(Cc3ccc4c(c3)CCO4)C[C@H]2CO)n1	-21%	-18%	-1%	i
O=C(CCC[C@H]1NC[C@@H]2C[C@H]1CN(Cc1ccccc1)C2)Nc1ccc2c(c1)OCCO2	-13%	-6%	1%	45µM*
Cc1ccc(C(=O)N2CCn3c(nnc3-c3ccc(Cl)cc3)C2)cc1	-15%	-29%	/	/
O=C(Nc1cc(F)cc(F)c1)C1CCN(C(=O)c2ncn3c2COC(c2ccc(F)cc2)C3)CC1 (stereo not drawn)	?	?	?	35µM*
CCc1noc(-c2cccn3c(CNC(=O)c4ccco4)nnc23)n1	i	-13%	1%	i
COc1ccc(Nc2ccnc(N3CCC(NC(=O)c4ccccc4OC)CC3)n2)cc1	50µM*	?	/	/
Cc1ccccc1NCc1nc2c(n1Cc1ccccc1)C(=O)N(CCOc1ccccc1)CCN2	?	32µM*	-19%	i
CCCNC(=O)N1CCOC[C@H](Oc2ccccc2)C1	i	i	5%[70.6 µM]	i
Cn1ncc2c(C(=O)NC3CCN(Cc4ccccc4)CC3)cc(-c3cc(Cl)cc(Cl)c3)nc21	-14%	-7%	/	/
COCCN1CCN(C[C@@H]2C=C(C)[C@H](Cc3nnc(-c4cccnc4)o3)C[C@H]2C(C)C)CC1	?	?	-4%	i
